# Measurements: the supplement of paper PMC7530171
# ± gives the standard deviation.
# Tested on: THP-1 macrophages infected with Mycobacterium tuberculosis H37Rv
# Assay: intracellular M.tb growth inhibition relative to DMSO (0) and 4 uM bedaquiline (100); higher = stronger inhibition of intracellular bacterial growth
# Settings: 10 µM; 4 days
# Method: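 OICR kinase inhibitor library screened in duplicate at 10 uM against THP-1 macrophages (PMA-differentiated) infected with M. tuberculosis H37Rv-pTEC27 (tdTomato RFP), 4 days at 37 C. Rows with complete host cell loss (placeholder inhibition 0, cell loss 100) were removed.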
row,Structure (SMILES),intracellular M.tb growth inhibition
1,NC(=S)N/N=C/c1coc2ccccc2c1=O.[Cl][Cu][Cl],4.45 ± 6.8%
2,N#C/C(=C\c1ccc(O)c(O)c1)C(N)=S,-46 ± 15%
3,Cc1ccccc1-n1c(Cn2cnc3c(N)ncnc32)nc2cccc(C)c2c1=O,-13.6 ± 20%
4,Cn1cc(C2=C(c3cn(C4CCN(Cc5ccccn5)CC4)c4ccccc34)C(=O)NC2=O)c2ccccc21 [Enzastaurin],-5.94 ± 8.4%
5,COC[C@H]1OC(=O)c2coc3c2[C@@]1(C)C1=C(C3=O)[C@@H]2CCC(=O)[C@@]2(C)C[C@H]1OC(C)=O [Wortmannin],-159 ± 64%
6,COc1ccc2c(c1)/C(=C/c1cnc[nH]1)C(=O)N2,-99.5 ± 38%
7,O=C1NC(=O)c2c1c1c3ccccc3[nH]c1c1[nH]c3ccccc3c21 [Arcyriaflavin A],-61.8 ± 87%
8,CC(=O)c1c(O)c(C)c(O)c(Cc2c(O)c3c(c(C(=O)/C=C/c4ccccc4)c2O)OC(C)(C)C=C3)c1O [Rottlerin],-0.827 ± 1.2%
9,C/C(O)=C(\C#N)C(=O)Nc1cc(Br)ccc1Br,-33.5 ± 11%
